Vif-APOBEC3G blk: qHTS for Inhibitors of Vif-A3G Interactions: qHTS. DNA dC->dU-editing enzyme APOBEC-3G (Homo sapiens), Q9HC16. HeLa A3G-eYFP + Vif (tagged APOBEC3G with the HIV-1 protein that degrades it), YFP fluorescence, overnight. Potency, µM (series often up to 46.1 µM), without a hit: at the highest dose activity, negative = active, usual class: inhibitors. 410,000 tested, 0.076% active. AID 602310, 2012; note: % is set by controls: 0 for no effect and ±100 for the full control effect; nearly all actives have a fitted effect of over 60% in size
Target sequence (Q9HC16 whole entry, looked up): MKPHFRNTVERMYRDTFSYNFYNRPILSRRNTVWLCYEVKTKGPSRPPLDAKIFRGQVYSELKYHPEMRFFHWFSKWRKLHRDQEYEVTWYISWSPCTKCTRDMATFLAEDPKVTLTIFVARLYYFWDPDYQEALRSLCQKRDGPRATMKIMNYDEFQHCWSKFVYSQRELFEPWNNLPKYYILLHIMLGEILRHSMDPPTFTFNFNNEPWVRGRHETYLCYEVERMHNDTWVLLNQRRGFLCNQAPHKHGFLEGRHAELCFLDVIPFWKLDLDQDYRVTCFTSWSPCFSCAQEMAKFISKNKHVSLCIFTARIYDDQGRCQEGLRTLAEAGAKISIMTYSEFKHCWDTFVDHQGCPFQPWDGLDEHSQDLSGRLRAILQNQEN
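HeLa cells stably expressing Vif and C-terminally eYFP-tagged A3G, seeded overnight at 37 deg C, then exposed to compound by pintool overnight at 37 deg C. Rise in yellow fluorescence (Ex 488/Em 500-530, Acumen) marks blocked Vif-driven A3G degradation.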
Vif-A3F inh: qHTS for Inhibitors of Vif-A3F Interactions: qHTS | Potency, µM (titrated, usually from 46.1 µM), for inactives: top-dose activity, negative = active | HeLa A3F-eYFP + Vif (tagged APOBEC3F with the HIV-1 protein that degrades it), YFP fluorescence increase | AID 602313, 2012 | 390,000 tested, 0.2% active; note: % of control where 0% means no effect; nearly all actives have a fitted effect of over 65% in size
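Fluorescence increase (Ex 488/Em 500-530) after overnight compound treatment at 37 deg C flags inhibition of Vif-driven A3F-eYFP loss in stable HeLa A3F-eYFP/Vif cells seeded overnight beforehand.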
TrxR1 substrate: qHTS Assay for Substrates of Mammalian Selenoprotein Thioredoxin Reductase 1 (TrxR1): qHTS | purified TrxR1 substrate turnover, NADPH consumption readout | Potency, µM (doses to about 114 µM), for the others: at the top dose activity change, negative = substrate turnover | Thioredoxin reductase 1, cytoplasmic (Rattus norvegicus), O89049 | 390,000 tested, 0.01% active; note: % is set by controls: 0 for no effect and ±100 for the full control effect; nearly all actives have a fitted effect of over 50% in size
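Rat TrxR1, dispensed at 90 nM, was prereduced with 400 uM NADPH (final) for 5 min at ~22 deg C, then incubated with compound 15 min before 400 uM selenite. A first-read NADPH fluorescence drop versus no-compound background flagged substrates.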
rTrxR1 inhibitor: qHTS Assay for Inhibitors of Mammalian Selenoprotein Thioredoxin Reductase 1 (TrxR1): qHTS | recombinant rTrxR1, NADPH fluorescence consumption, selenite substrate | 390,000 tested, 1% active | Thioredoxin reductase 1, cytoplasmic (Rattus norvegicus), O89049 | Potency, µM (top dose mostly 114 µM), for inactives: at the top dose activity change, negative = inhibition, actives largely listed as inhibitors; note: % is set by controls: 0 for no effect and ±100 for the full control effect; nearly all actives have a fitted effect of over 65% in size
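Rat TrxR1 (90 nM in the dispensed reagent) was pre-reduced with 400 uM NADPH for 5 min at room temperature, then incubated with compound for 15 min. After 400 uM selenite was added, NADPH fluorescence (Ex 340/Em 450 nm) was followed for 8 min.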
VDR inh: Inhibitors of the vitamin D receptor (VDR): qHTS; Vitamin D3 receptor (Homo sapiens), P11473; VDR-SRC2-3 peptide fluorescence polarization, 2 h; Potency, µM, without a hit: max response, negative = inhibition, most hits filed as inhibitors; 400,000 tested, 0.93% active; AID 504847, 2011; note: % is set by controls: 0 for no effect and ±100 for the full control effect
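After 23 nl compound addition and a short centrifugation, plates sat for 2 hours at ambient temperature; polarization of fluorescence then indicated loss of VDR binding to peptide SRC2-3.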
Active calls of the source: *; ? = inconclusive; nt = no result given; [ ] = remark or other dose. Shown are actives, neighbours in structure and some others; about 1.8% of the full set was active somewhere. Calls come from the whole dose curve; as a rule, active = well fitted curve in the direction sought with a large enough effect; inconclusive = small, poorly fitted or top-dose-only effect, or another doubt; inactive = no such curve, though single readings can be large; an effect the other way counts as inactive or inconclusive. Potency is the fitted concentration of half-maximal effect.

SMILES | Vif-APOBEC3G blk | Vif-A3F inh | TrxR1 substrate | rTrxR1 inhibitor | VDR inh
COc1cc(-c2nc(=S)[nH][nH]2)cc(OC)c1OC | 0% | 24% | 6% | -31% | 50µM*
NNC(=S)Nc1c(F)cc(F)cc1Br | 0% | 11µM* | 6%[57.1 µM] | 11%[57.1 µM] | 1%
CC1CCCN(CCOc2ccc(Br)cc2)C1 (centres undefined) | 2% | 11% | 7%[57.1 µM] | 13%[57.1 µM] | -21%
O=C(NCc1ccc2c(c1)OCO2)c1cc2c(s1)CSC2 | 1% | -7% | 9%[57.1 µM] | 12%[57.1 µM] | -13%
CN(C)c1ccc(N=Cc2cccc3ccccc23)cc1 | -13% | nt | -11% | ? | nt
CC(=O)Oc1ccc(/C=C2\N=C(C3CCCCC3)OC2=O)cc1 | -3% | -8% | -6%[57.1 µM] | ? | 79µM*
CCc1nc2ccc(C(=O)NCCc3ccco3)cc2nc1CC | 1% | 1% | -1%[57.1 µM] | 6%[57.1 µM] | -4%
Cc1ccc(S(=O)(=O)c2nc(-c3ccccc3)oc2N2CCCC2)cc1 | 1% | -10% | 9% | 6.3µM* | ?
C[N+]1(CC(=O)c2ccc(I)cc2)CCCc2ccccc21 (centres undefined) | -21% | nt | -4% | 2% | nt
Cn1cnc([N+](=O)[O-])c1S(=O)(=O)Nc1ccccc1 | -19% | 2% | 15%[2.29 µM] | -70%[57.1 µM] | -24%
CCOc1cc(/C=C2/C(=N)N3C(=NC2=O)SN=C3S(C)(=O)=O)ccc1OS(=O)(=O)c1ccccc1 | -2% | 6% | -8% | -4% | 25µM*
COCCCNC(=O)C(C)N1c2cccc3cccc(c23)S1(=O)=O (centres undefined) | -2% | -4% | 2%[2.29 µM] | 11%[57.1 µM] | 71µM*
CSc1nc(SCCO)c2sc3nc(-c4ccco4)c4c(c3c2n1)CC(C)(C)OC4 | 4% | ? | 2% | 56µM* | -13%
Cc1ccc(CNCc2cn[nH]c2-c2ccc(C)cc2)cc1 | 4% | nt | 4% | 16% | -27%
COc1cc2oc(=O)c(CC(=O)N3CCCCC3)c(C)c2cc1OC | 6% | -12% | 782% | 16µM* | 8%
NC(C(=O)O)c1ccc(P(=O)(O)O)cc1 (centres undefined) | nt | nt | nt | nt | 18%
O=C1NC2c3c(Cl)sc(Cl)c3C(=O)C2O1 (centres undefined) | -5% | -3% | -5% | 6.3µM* | ?
CC(=O)n1cc(N(C(=O)CCl)c2ccc([N+](=O)[O-])cc2)c2ccccc21 | -29% | 13% | -1% | 1.1µM* | 22µM*
CC1Cc2cc(S(=O)(=O)NCc3ccccc3Cl)ccc2N1C(=O)C1CCC1 (centres undefined) | -3% | 1% | -7% | 5% | -4%
CC1Cc2ccccc2N1C(=O)CSC1=NCCS1 (centres undefined) | 1% | -13% | -5% | 7% | 71µM*
Cc1cccc(NC(=O)CSc2nc3n[nH]c(C)c3c(=N)n2-c2cccc(Cl)c2)c1 | -7% | -10% | 0%[57.1 µM] | 19%[57.1 µM] | 0%
CCOC(=O)C1=C(CCl)NC(=O)NC1c1ccc2c(c1)OCO2 (centres undefined) | ? | 4% | 3% | 11µM* | -8%
CC(=O)Oc1oc(-c2ccccc2)nc1/C=N/c1ccccn1 | -1% | -3% | -3% | 7.1µM* | 22µM*
Clc1ccc(CSc2nnc(-c3cccnc3)n2Cc2ccco2)c(Cl)c1 | -1% | -5% | -10% | 40µM* | -13%
COc1ccc2oc(=Nc3ccccc3)c(-c3nc4ccccc4[nH]3)cc2c1 | -28% | 11µM* | -10% | -6% | -3%
SMILES | Vif-APOBEC3G blk | Vif-A3F inh | TrxR1 substrate | rTrxR1 inhibitor | VDR inh
CCc1ccc(Oc2nnnn2-c2ccc(C(N)=O)cc2)cc1 | -3% | 1% | 5% | 36% | 5%
Cc1cccc(OCCn2c(-c3ccco3)nc3ccccc32)c1 | 1% | 0% | 7% | ? | -9%
CCCn1c(CN2CCN(C(=O)c3ccco3)CC2)nc2cc(S(=O)(=O)N(C)C)ccc21 | 1% | -21% | 5% | 20µM* | -13%
COc1cc2c(cc1OC)C(/C=C/c1ccc(OC)c(OC)c1OC)=NCC2 | nt | nt | nt | nt | 50µM*
COc1ccc(C2=CC3=C(Br)C(=O)C(C)(OC(=O)c4cnc5ccccc5n4)C(=O)C3=CO2)cc1 (centres undefined) | nt | nt | nt | nt | 0%
COc1cccc(Cn2cnc3c(cnn3C(C)(C)C)c2=O)c1 | -1% | nt | 1% | 18% | nt
O=C(NCCO)c1ccc(Oc2ccc(C(F)(F)F)cc2[N+](=O)[O-])cc1 | -3% | -17% | -23%[11.4 µM] | 22%[11.4 µM] | 11%
COc1ccc(CNC(=O)CS(=O)Cc2nc(-c3ccc(OC)c(OC)c3)oc2C)cc1 (centres undefined) | 0% | 4% | 8% | -19% | -12%
CCOC(=O)c1c(NC(=O)c2ccccc2C)sc2c1CCCC2 | 8% | 6% | 24% | 12% | 79µM*
O=C(NC(=S)Nc1nc(-c2cccc([N+](=O)[O-])c2)cs1)c1cc(Cl)ccc1Cl | 3% | -3% | 3%[57.1 µM] | 28µM* | -14%
CCOC(=O)c1c(SCCN2CCCCC2)n(-c2ccccc2)c(=S)n(-c2ccccc2)c1=O | 6% | 4% | -4% | 18µM* | ?
COc1ccc(C2=NN(C(=O)CCC(=O)O)C(c3ccc([N+](=O)[O-])cc3)C2)cc1 (centres undefined) | 1% | 7% | -8%[57.1 µM] | -4%[57.1 µM] | -4%
CCc1ccc(S(=O)(=O)NC(=S)NC2CCCCC2)cc1 | -1% | 13% | 5%[57.1 µM] | 6.3µM* | 4%
N#Cc1sc2nc(C3CC3)cc(-c3ccc(Cl)cc3)c2c1N | -8% | 1% | 36% | 41% | -5%
O=C(NC1CCCCC1)c1cc(-c2ccco2)on1 | 0% | -4% | -3% | -11% | -1%
CC(=O)OC1CCC23CC1(C)CCC2C(C)(C)CC3OC(C)=O (centres undefined) | nt | nt | nt | nt | -5%
CCN1CCc2nc(N)sc2C1 | 4% | 7% | 7%[57.1 µM] | 10%[57.1 µM] | 89µM*
O=C(Nc1cccc(F)c1)/C(=C\c1cccnc1)NC(=O)c1ccco1 | -6% | 1% | 8%[57.1 µM] | 7%[57.1 µM] | 19%
Cc1ccccc1NC(=O)c1nc(S(C)(=O)=O)ncc1Cl | ? | 4% | 4% | ? | 40µM*
COc1ccc2nc(N3C(=O)CNC3=S)sc2c1 | -3% | 1% | -10% | 21%[57.1 µM] | 9%
CN1CCC(OC(=O)c2ccc(Cl)cc2Cl)CC1 | 3% | -6% | 1% | 22% | -1%
CCc1ccc2[nH]c(=O)c(CN(Cc3ccccc3)Cc3nnnn3Cc3ccco3)cc2c1 | 0% | 0% | -1% | -24% | 5%
O=C(NC(=S)Nc1ccccc1C(=O)O)c1cncc(Br)c1 | 0% | 2% | 5%[57.1 µM] | -3%[57.1 µM] | 50µM*
